# Experimental data reported in PubChem BioAssay (NCATS).
# Results filed as inconclusive are left out. A structure can be active in one record and inactive in another. Unmarked numbers belong to inactive results. Active and inactive are the calls of the source. The call rests on the fitted dose curve; in most records, active means well fitted inhibition curve with a large enough effect; inconclusive means small, poorly fitted or top-dose-only effect; inactive means no such curve, though single readings can be large or run the other way.
# Assay: BET inhibitor-based combinations targeting novel dependencies in MECOM-rearranged (r) AML: SET-2 cell line (AID 2202231);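 on viability: plate controls were DMSO treated cells for no effect and wells without cells for full effect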
# Settings: SET-2 AML cells viability, CellTiter-Glo luminescence, 48 h; viability: active compounds read low, concentration not given here
# Method in brief: (§1)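 AML cell lines seeded at 500 cells/well, treated with 11-point dose curves for 48 h. Viability by CellTiter-Glo luminescence, normalised to DMSO and empty wells; activity expressed as AUC and per-cell-line Z-transformed AUC.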
# Further: nearly all actives have a fitted effect of over 35% in size.
# Potency means the concentration at half of the fitted maximal effect.
Structure (SMILES),Potency,viability
CN1CCN(c2ccc(Nc3ncc4cc(C#N)c(=O)n(C5CCCC5)c4n3)cc2)CC1,1.18 µM (active),–
CN(Cc1cnc2nc(N)nc(N)c2n1)c1ccc(C(=O)N[C@@H](CCC(=O)O)C(=O)O)cc1,0.0372 µM (active),–
C=CCNC1=C2CC(C)CC(OC)C(O)C(C)/C=C(\C)C(OC(N)=O)C(OC)/C=C/C=C(\C)C(=O)NC(=CC1=O)C2=O (stereo unspecified),8.33 µM (active),–
N=C1CCCN1Cc1[nH]c(=O)[nH]c(=O)c1Cl,–,111%
N#C/C(=C\c1ccc(O)c(O)c1)C(=O)NCc1ccccc1,14.8 µM (active),–
Cn1cc(/C=C2\C(=O)Nc3cccnc32)c2ccccc21,–,86.8%
CC1Cc2ccccc2N1C(=O)Cc1nc(N2CCOCC2)cc(=O)[nH]1 (stereo unspecified),–,99.9%
Cc1cc(C(=O)NOCCO)c(Nc2ccc(I)cc2F)n(C)c1=O,–,96.3%
Cn1nccc1Nc1nccc(-c2cc3c(s2)C(C)(C)N(CCN2CCOCC2)C3=O)n1,–,105%
COc1ccc(-c2cc(C(O)C3CCCCN3)c3ccccc3n2)cc1 (stereo unspecified),14.8 µM (active),–
COc1nc(N)nc2c1ncn2C1OC(CO)C(O)C1O (stereo unspecified),–,114%
CCC[C@H](NC(=O)[C@@H]1[C@H]2CCC[C@H]2CN1C(=O)[C@@H](NC(=O)[C@@H](NC(=O)c1cnccn1)C1CCCCC1)C(C)(C)C)C(=O)C(=O)NC1CC1,0.263 µM (active),–
C[C@H]1COCCN1c1cc(C2(S(=O)(=O)C3CC3)CC2)nc(-c2ccc(NC(=S)NCCO)cc2)n1,0.417 µM (active),–
CNC(=O)Cn1cc(-c2ccc3c(c2)C(F)CC32NC(=O)N(CC(=O)N(Cc3ccc(F)cc3)[C@@H](C)C(F)(F)F)C2=O)cn1 (stereo partly specified),3.72 µM (active),103%
CN(C)CCCN=c1c2ccccc2n(C)c2[nH]c(=O)n(C)c(=O)c12,23.5 µM (active),–
OCCn1cc(-c2ccc3c(c2)CC/C3=N\O)c(-c2ccncc2)n1,–,102%
COc1cccc2c1C(=O)c1c(O)c3c(c(O)c1C2=O)C[C@@](O)(C(C)=O)C[C@@H]3O[C@H]1C[C@H](N)[C@H](O)[C@H](C)O1,0.59 µM (active),–
CC1(C)C(N(O)C(=O)Nc2ccc(Cl)cc2)N(c2ccc(Cl)cc2)C(=O)N1CC(=O)N/N=C/C=C/c1ccc([N+](=O)[O-])o1 (stereo unspecified),20.9 µM (active),–
O=C(NOCCO)c1cc(CN2OCCCC2=O)c(F)c(F)c1Nc1ccc(I)cc1F,–,70.8%
CC1=C2[N-][C@H]([C@H](CC(N)=O)[C@@]2(C)CCC(=O)NC[C@@H](C)OP(=O)([O-])O[C@H]2[C@@H](O)[C@@H](n3cnc4cc(C)c(C)cc43)O[C@@H]2CO)[C@]2(C)N=C(C(C)=C3N=C(C=C4N=C1[C@@H](CCC(N)=O)C4(C)C)[C@@H](CCC(N)=O)[C@]3(C)CC(N)=O)[C@@H](CCC(N)=O)[C@]2(C)CC(N)=O.O.[Co+2],–,95.1%
CCC(=O)NC[C@H](Cc1ccc(OCCc2nc(-c3ccccc3)oc2C)cc1)N/C(C)=C\C(=O)c1ccc(C(F)(F)F)cc1,–,111%
Cc1ccc(NC(=O)Nc2nnc(Sc3ncnc4cc(OCCCN5CCOCC5)ccc34)s2)cc1,–,111%
CN(CCO)C1CCN(c2ccc(Nc3ncc4c5ccnc(F)c5n(C5CCCC5)c4n3)nc2)CC1,2.04 µM (active),–
COc1ccc(Oc2cc(NCCC(F)(F)F)c3ncc(-c4ccc(C(=O)NC5CC5)c(C)c4)n3n2)c(F)c1F,–,80.2%
NS(=O)(=O)c1ccc(S(=O)(=O)Nc2cccc3c(Cl)c[nH]c23)cc1,14.8 µM (active),–
CC1Oc2cc(cnc2N)-c2c(nn(C)c2C#N)CN(C)C(=O)c2ccc(F)cc21 (stereo unspecified),–,105%
CC1c2cccc(O)c2C(O)=C2C(=O)C3(O)C(O)=C(C(N)=O)C(=O)C(N(C)C)C3C(O)C21 (stereo unspecified),26.3 µM (active),–

# Assay: BET inhibitor-based combinations targeting novel dependencies in MECOM-rearranged (r) AML: OCI-AML3 cell line (AID 2202232);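 on viability (% of control): plate controls were DMSO vehicle wells for no effect and wells without cells for full effect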
# Settings: CellTiter-Glo luminescence, 48 h; Potency: OCI-AML3 viability; series mostly up to 46 µM; viability (% of control): at the top concentration
# Method in brief: as §1
Structure (SMILES),viability (% of control),Potency
C[C@H](O)[C@@H]1C(=O)N2C(C(=O)O)=C(S[C@@H]3CN[C@H](CNS(N)(=O)=O)C3)[C@@H](C)[C@@H]12,97.5%,–
CC(C)NCCCn1c(Sc2cc(Cl)cc(Cl)c2)nc2c(N)ncnc21,–,10.5 µM (active)
CN(Cc1ccccc1)C(=O)c1ccc(S(=O)(=O)Nc2ccccc2)cc1,91.9%,–
Cc1[nH]c(/C=C2\C(=O)Nc3ccccc32)c(C)c1CCC(=O)O,–,20.9 µM (active)
CC(=O)[C@]1(N)Cc2c(O)c3c(c(O)c2[C@@H](O[C@H]2C[C@H](O)[C@H](O)CO2)C1)C(=O)c1ccccc1C3=O,–,8.33 µM (active)
NS(=O)(=O)Oc1ccc2c3c(c(=O)oc2c1)CCCCC3,97.2%,–
CN1CCN(c2ccc(Nc3ncc4cc(C#N)c(=O)n(C5CCCC5)c4n3)cc2)CC1,–,0.105 µM (active)
CN(Cc1cnc2nc(N)nc(N)c2n1)c1ccc(C(=O)N[C@@H](CCC(=O)O)C(=O)O)cc1,–,0.0468 µM (active)
Nc1nccn2c(C3CCC(C(=O)O)CC3)nc(-c3cc4cccc(Cl)c4[nH]3)c12 (stereo unspecified),–,4.68 µM (active)
C=CCNC1=C2CC(C)CC(OC)C(O)C(C)/C=C(\C)C(OC(N)=O)C(OC)/C=C/C=C(\C)C(=O)NC(=CC1=O)C2=O (stereo unspecified),–,0.662 µM (active)
N=C1CCCN1Cc1[nH]c(=O)[nH]c(=O)c1Cl,105%,–
N#C/C(=C\c1ccc(O)c(O)c1)C(=O)NCc1ccccc1,–,5.9 µM (active)
Cc1cc(C(=O)NOCCO)c(Nc2ccc(I)cc2F)n(C)c1=O,–,0.0059 µM (active)
Cn1nccc1Nc1nccc(-c2cc3c(s2)C(C)(C)N(CCN2CCOCC2)C3=O)n1,–,1.32 µM (active)
COc1ccc(-c2cc(C(O)C3CCCCN3)c3ccccc3n2)cc1 (stereo unspecified),–,20.9 µM (active)
COc1nc(N)nc2c1ncn2C1OC(CO)C(O)C1O (stereo unspecified),114%,–
CCC[C@H](NC(=O)[C@@H]1[C@H]2CCC[C@H]2CN1C(=O)[C@@H](NC(=O)[C@@H](NC(=O)c1cnccn1)C1CCCCC1)C(C)(C)C)C(=O)C(=O)NC1CC1,62.7%,–
C[C@H]1COCCN1c1cc(C2(S(=O)(=O)C3CC3)CC2)nc(-c2ccc(NC(=S)NCCO)cc2)n1,–,0.833 µM (active)
CN(C)CCCN=c1c2ccccc2n(C)c2[nH]c(=O)n(C)c(=O)c12,–,18.6 µM (active)
OCCn1cc(-c2ccc3c(c2)CC/C3=N\O)c(-c2ccncc2)n1,–,2.35 µM (active)
COc1cccc2c1C(=O)c1c(O)c3c(c(O)c1C2=O)C[C@@](O)(C(C)=O)C[C@@H]3O[C@H]1C[C@H](N)[C@H](O)[C@H](C)O1,–,0.0934 µM (active)
CC1(C)C(N(O)C(=O)Nc2ccc(Cl)cc2)N(c2ccc(Cl)cc2)C(=O)N1CC(=O)N/N=C/C=C/c1ccc([N+](=O)[O-])o1 (stereo unspecified),–,3.32 µM (active)
CCC(=O)NC[C@H](Cc1ccc(OCCc2nc(-c3ccccc3)oc2C)cc1)N/C(C)=C\C(=O)c1ccc(C(F)(F)F)cc1,–,20.9 µM (active)
Cc1ccc(NC(=O)Nc2nnc(Sc3ncnc4cc(OCCCN5CCOCC5)ccc34)s2)cc1,–,14.8 µM (active)
CN(CCO)C1CCN(c2ccc(Nc3ncc4c5ccnc(F)c5n(C5CCCC5)c4n3)nc2)CC1,–,0.182 µM (active)
COc1ccc(Oc2cc(NCCC(F)(F)F)c3ncc(-c4ccc(C(=O)NC5CC5)c(C)c4)n3n2)c(F)c1F,–,0.0235 µM (active)
NS(=O)(=O)c1ccc(S(=O)(=O)Nc2cccc3c(Cl)c[nH]c23)cc1,–,2.95 µM (active)
CC1c2cccc(O)c2C(O)=C2C(=O)C3(O)C(O)=C(C(N)=O)C(=O)C(N(C)C)C3C(O)C21 (stereo unspecified),–,26.3 µM (active)
